Drawing on PubChem BioAssay (Tox21), this text covers Potency for 36 compounds.

Assay [1] is described as follows: qHTS assay to identify small molecule antagonists of the thyroid receptor (TR) signaling pathway - cell viability counter screen (AID 743064). Note: nearly all actives have a fitted effect of over 50% in size. Note: potency is the fitted concentration of half-maximal effect. The method in brief: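 Fluorescence from CellTiter-Fluor, added after 23.5 h exposure at 37 °C, reported viability of GH3.TRE-Luc cells co-treated with compound and 1 nM T3. Measured in the same wells as the luciferase TR readout.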

The nature of assay [2]: qHTS assay to identify small molecule antagonists of the thyroid receptor (TR) signaling pathway (AID 743065). Note: nearly all actives have a fitted effect of over 55% in size. Note: potency is the fitted concentration of half-maximal effect. The method in brief: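 Antagonism measured as loss of luciferase signal in GH3 cells stably carrying a TRE-luciferase reporter, co-treated with compound and T3 (1 nM final) for 23.5 h at 37 C. Viability was read in the same well by CellTiter-Fluor.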
Background: In qHTS, concentration-response curves come from the screen itself.

Assay [3] relates to thyroid hormone receptor (rat, GH3 cells). The experiment in a line: qHTS assay to identify small molecule agonists of the thyroid receptor (TR) signaling pathway (AID 743066; calls by dose curve).
Assay [4] in a line: qHTS assay to identify small molecule antagonists of the estrogen receptor alpha (ER-alpha) signaling pathway - cell viability counter screen (AID 743074; calls by dose curve; note: nearly all actives have a fitted effect of over 45% in size).
In assay [5] the target is Estrogen receptor (Homo sapiens) (UniProt P03372). The experiment in a line: qHTS assay to identify small molecule agonists of the estrogen receptor alpha (ER-alpha) signaling pathway (AID 743075; calls by dose curve).
Assay [6] has the same target. The experiment in a line: qHTS assay to identify small molecule agonists of the estrogen receptor alpha (ER-alpha) signaling pathway using the BG1 cell line (AID 743079). Note: nearly all actives have a fitted effect of over 20% in size. Note: potency is the fitted concentration of half-maximal effect.
Assay [7] can be described thus: qHTS assay to identify small molecule antagonists of the estrogen receptor alpha (ER-alpha) signaling pathway using the BG1 cell line - cell viability counter screen (AID 743081).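 Note: compound given together with 17beta-estradiol as the ER stimulus; nearly all actives have a fitted effect of over 45% in size.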 Note: potency is the fitted concentration of half-maximal effect.
In another assay the target is Aromatase (Homo sapiens) (UniProt P11511). Briefly: qHTS assay to identify aromatase inhibitors (AID 743083). Note: nearly all actives have a fitted effect of over 55% in size. Note: potency is the fitted concentration of half-maximal effect.
Assay [8] is described as follows: qHTS assay to identify small molecule antagonists of the estrogen receptor alpha (ER-alpha) signaling pathway using the BG1 cell line (AID 743080; calls by dose curve;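 note: BG1 cells stimulated with 17beta-estradiol alongside compound; series mostly up to about 70 µM; nearly all actives have a fitted effect of over 25% in size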). The method in brief: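 After 5 days in phenol-red-free 10% charcoal-stripped FBS medium, BG1-Luc-4E2 cells were seeded, left 24 h at 37 C, co-treated with compounds and 17beta-estradiol for 21.5 h, then assayed for viability and luciferase.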

For assay [9], the target named is Estrogen receptor (Homo sapiens) (UniProt P03372). The experiment in a line: qHTS assay to identify small molecule antagonists of the estrogen receptor alpha (ER-alpha) signaling pathway (AID 743069; active = well fitted curve in the direction sought with a large enough effect in the signal ratio in the repeat runs, not every such curve was filed as active; the % refers to the signal ratio). In short, it runs like this:
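Fluorescence intensity from a beta-lactamase FRET substrate served as the read-out. Cells: HEK293 with stably integrated ER-alpha-UAS-bla reporter. Agonist 17beta-estradiol was co-added with compounds; incubation 18 hr at 37C, substrate 2 hr at room temperature.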

Values joined by “and” are separate entries in the source; they are usually repeats but may differ in a detail not shown here. Equal entries are not always repeated. Inconclusive results are not listed. More than one record can exist for a structure, and the calls need not agree. Active and inactive are the calls of the source. Unless noted, calls come from the whole dose curve; as a rule, active = well fitted curve in the direction sought with a large enough effect in the repeat runs; inconclusive = weak or mixed curves; inactive = no such curve, though single readings can be large; an effect the other way counts as inactive or inconclusive.

Aromatase (Homo sapiens), sequence (P11511 whole entry, looked up): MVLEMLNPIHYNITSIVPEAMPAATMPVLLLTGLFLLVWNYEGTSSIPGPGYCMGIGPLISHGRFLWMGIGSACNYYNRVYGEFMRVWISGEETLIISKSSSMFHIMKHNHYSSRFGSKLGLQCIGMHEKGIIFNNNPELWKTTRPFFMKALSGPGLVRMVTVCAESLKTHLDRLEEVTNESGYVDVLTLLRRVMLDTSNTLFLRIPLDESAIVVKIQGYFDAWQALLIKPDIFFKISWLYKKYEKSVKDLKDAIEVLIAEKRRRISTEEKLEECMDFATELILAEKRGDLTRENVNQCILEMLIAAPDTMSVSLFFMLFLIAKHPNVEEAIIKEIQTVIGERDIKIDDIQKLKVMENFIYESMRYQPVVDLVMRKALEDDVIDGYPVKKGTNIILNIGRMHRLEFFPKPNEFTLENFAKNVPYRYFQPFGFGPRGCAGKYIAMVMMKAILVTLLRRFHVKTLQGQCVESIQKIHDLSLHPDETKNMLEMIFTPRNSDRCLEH
Estrogen receptor (Homo sapiens), sequence (P03372 whole entry, looked up): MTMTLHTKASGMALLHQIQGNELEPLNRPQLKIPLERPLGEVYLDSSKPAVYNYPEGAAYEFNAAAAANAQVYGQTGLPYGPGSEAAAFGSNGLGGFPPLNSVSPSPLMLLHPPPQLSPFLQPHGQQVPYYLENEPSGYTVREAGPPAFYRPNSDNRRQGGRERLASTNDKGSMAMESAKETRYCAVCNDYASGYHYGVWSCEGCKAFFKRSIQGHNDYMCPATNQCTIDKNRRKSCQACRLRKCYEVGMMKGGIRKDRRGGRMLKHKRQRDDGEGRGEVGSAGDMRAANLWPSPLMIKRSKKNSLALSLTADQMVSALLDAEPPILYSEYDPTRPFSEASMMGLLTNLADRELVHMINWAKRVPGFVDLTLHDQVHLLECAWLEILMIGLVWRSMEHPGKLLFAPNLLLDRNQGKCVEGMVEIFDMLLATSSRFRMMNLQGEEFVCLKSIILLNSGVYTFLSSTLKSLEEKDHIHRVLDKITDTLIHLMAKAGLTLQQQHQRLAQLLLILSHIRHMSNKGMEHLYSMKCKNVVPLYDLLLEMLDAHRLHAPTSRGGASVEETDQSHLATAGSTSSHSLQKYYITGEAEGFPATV

Regarding `CC(C)C1CCC(C(=O)N[C@H](Cc2ccccc2)C(=O)O)CC1` (some centres undefined), the Potency entry in assay [1], in [2], in assay [3], in assay [4], in assay [5] and in [6] was “inactive” in each case. The Potency entry (in assay [7]; in the assay with Aromatase (Homo sapiens)) was “inactive” throughout.

`BrC(Br)C(Br)Br`: the Potency entry in assay [1], in assay [2], in [3], in [4], in [5] and in assay [6] was “inactive” throughout. Further, the Potency result (in assay [8]; in assay [7]; with Aromatase (Homo sapiens)) was “inactive” in each case.

On to `CC[C@H]1OC(=O)[C@H](C)[C@@H](O[C@H]2C[C@@](C)(OC)[C@@H](O)[C@H](C)O2)[C@H](C)[C@@H](O[C@@H]2O[C@H](C)C[C@H](N(C)C)[C@H]2O)[C@](C)(O)C[C@@H](C)/C(=N\OCOCCOC)[C@H](C)[C@@H](O)[C@]1(C)O`, for which the Potency result in assay [1] was “inactive and 32.1 µM (active)”; in [7], “inactive and 18.1 µM (active)”. The Potency entry (in assay [2]; in assay [3]; in assay [4]; in [5]; in assay [6]; with Aromatase (Homo sapiens)) was “inactive” each time.

As to `CC(=O)N[C@@H](Cc1ccc(O)cc1)C(=O)O`, the Potency entry in assay [1], in assay [2], in assay [3], in [4] and in assay [7] was “inactive” in each case.

In the case of `O=C1NC(=O)c2cccc3cccc1c23`, the Potency result in assay [1], in [2], in assay [3], in assay [4], in [5] and in assay [6] was “inactive” each time. The Potency result (in [8]; in assay [7]; in the assay with Aromatase (Homo sapiens)) was “inactive” each time.

For the compound `CC(C)C(=O)OCCOc1ccccc1`, the Potency result in [1], in assay [2], in assay [3], in assay [4], in assay [5] and in assay [6] was “inactive” in each case. Further, the Potency entry (in assay [8]; in [7]; in the assay with Aromatase (Homo sapiens)) was “inactive” throughout.

In the case of `COC(=O)CC(C(C)=O)C(=O)OC` (centres undefined), the Potency result in assay [1], in assay [2], in assay [3], in [4], in assay [5] and in assay [6] was “inactive” each time. Moreover, the Potency entry (in assay [8]; in assay [7]; in the assay with Aromatase (Homo sapiens)) was “inactive” each time.

Turning to `CCN(Cc1cccc(S(=O)(=O)O)c1)c1ccc(C(=C2C=CC(=[N+](CC)Cc3cccc(S(=O)(=O)O)c3)C=C2)c2ccccc2S(=O)(=O)[O-])cc1`, the Potency in assay [1] was 34.5 µM (active); in assay [2], 15.4 µM (active); in [7], 38.7 µM (active); with Aromatase (Homo sapiens), 17.3 µM (active). Further, the Potency result in assay [3], in assay [9] and in [5] was “inactive” in each case.

On to `ClC1=C(Cl)C1(Cl)Cl`, for which the Potency result in assay [1], in [2], in assay [3], in assay [4], in assay [5] and in assay [6] was “inactive” in each case. Also, the Potency result (in assay [7]; with Aromatase (Homo sapiens)) was “inactive” each time.

With `CCCCCCCCCCCC(=O)OCC(O)CO` (centres undefined), the Potency result in assay [1], in assay [2], in assay [3], in assay [4], in assay [5] and in assay [6] was “inactive” in each case. The Potency result (in [8]; in assay [7]; with Aromatase (Homo sapiens)) was “inactive” each time.

In the case of `CCN(CC)c1cccc(O)c1`, the Potency entry in [1], in assay [2], in [3], in [4], in [8] and in assay [7] was “inactive” each time. Also, the Potency entry in the assay with Aromatase (Homo sapiens) was “inactive”. Further, in assay [6], the Potency was 70 µM (active).

Take `O=C(O)CO`: the Potency result in assay [1], in [2], in assay [3], in assay [4], in assay [5] and in assay [6] was “inactive” in each case. For the same compound, the Potency result (in [7]; with Aromatase (Homo sapiens)) was “inactive” each time.

In the case of `Cc1c[nH]c2ccccc12`, the Potency result (in assay [1]; in assay [2]; in assay [3]; in assay [4]; in assay [7]; with Aromatase (Homo sapiens)) was “inactive” in each case.

With `CC1CCCC(=O)C1=O` (centres undefined), the Potency result in assay [1], in assay [2], in assay [3], in assay [4], in [5] and in assay [6] was “inactive” throughout. Further, the Potency entry (in assay [8]; in [7]; with Aromatase (Homo sapiens)) was “inactive” in each case.

As for `CC(=O)OCC(=O)[C@@]1(OC(C)=O)[C@@H](C)C[C@H]2[C@@H]3C[C@H](F)C4=CC(=O)C=C[C@]4(C)[C@@]3(F)[C@@H](O)C[C@@]21C`, the Potency entry (in assay [1]; in assay [2]; in assay [3]; in [4]; in [7]; with Aromatase (Homo sapiens)) was “inactive” throughout.

Regarding `CCCCOC(=O)CCCCC(=O)OCCCC`, the Potency entry in assay [1], in [2], in [3], in [4] and in assay [7] was “inactive” each time.

On to `O=C(O)CCCc1c[nH]c2ccccc12`, for which the Potency result (in assay [1]; in [2]; in [3]; in [4]; in assay [7]; with Aromatase (Homo sapiens)) was “inactive” in each case.

With `N[C@@H](Cc1cc(I)c(O)c(I)c1)C(=O)O`, the Potency result in assay [1], in assay [2], in assay [3], in [9], in assay [5] and in assay [6] was “inactive” throughout. Besides, the Potency entry with Aromatase (Homo sapiens) was “inactive”.

As to `COc1ccc(C)cc1`, the Potency result (in assay [1]; in assay [2]; in assay [3]; in [4]; in assay [7]; with Aromatase (Homo sapiens)) was “inactive” in each case.

As to `O=C(O)/C=C/c1ccc(O)c(O)c1`, the Potency result (in assay [1]; in assay [2]; in [3]; in assay [4]; in assay [7]; with Aromatase (Homo sapiens)) was “inactive” each time.

Regarding `CC1CCCO1` (centres undefined), the Potency result (in [1]; in assay [2]; in assay [3]; in assay [4]; in assay [7]; with Aromatase (Homo sapiens)) was “inactive” in each case.

On to `CC(C)COC(=O)c1ccc(O)cc1`, for which the Potency entry (in assay [1]; in [2]; in [3]; in assay [4]; in assay [7]; with Aromatase (Homo sapiens)) was “inactive” in each case.

Turning to `Cc1ccc(Nc2c(F)cccc2Cl)c(CC(=O)O)c1`, the Potency result in assay [1], in [2], in assay [3], in assay [4], in assay [5] and in assay [6] was “inactive” in each case. For the same compound, the Potency entry (in [7]; with Aromatase (Homo sapiens)) was “inactive” in each case.

For the compound `CNc1c2c(nn1C)CCCC2`, the Potency entry in assay [1], in assay [2], in assay [3], in [4], in assay [5] and in assay [6] was “inactive” in each case. Also, the Potency result (in assay [8]; in assay [7]; with Aromatase (Homo sapiens)) was “inactive” each time.

As for `CS(=O)(=O)c1ccc([C@@H](C[C@H]2CCC(=O)C2)C(=O)Nc2cnccn2)cc1Cl`, the Potency result in [1], in assay [2], in assay [3], in [4], in assay [5] and in assay [6] was “inactive” in each case. Also, the Potency result (in assay [7]; in the assay with Aromatase (Homo sapiens)) was “inactive” each time.

In the case of `CCCCCCCCCCCCCCN(C)C`, the Potency entry in [1], in [3], in [9], in assay [4], in assay [5] and in assay [6] was “inactive” each time. Also, the Potency entry (in assay [7]; with Aromatase (Homo sapiens)) was “inactive” each time.

On to `CC(CN(CCN(CC(C)OCCO)CC(C)OCCO)CC(C)OCCO)OCCO` (centres undefined), for which the Potency result (in assay [1]; in assay [2]; in assay [3]; in [4]; in assay [7]; with Aromatase (Homo sapiens)) was “inactive” each time.

Take `CC(C)Cc1ccc(CC(=O)O)cc1`: the Potency entry (in [1]; in assay [2]; in assay [3]; in [4]; in [7]; with Aromatase (Homo sapiens)) was “inactive” in each case.

For the compound `COc1cc(NS(=O)(=O)c2ccc(N)cc2)nc(C)n1`, the Potency result in [1], in assay [3], in assay [4], in [5], in assay [6] and in assay [8] was “inactive” each time. The Potency entry (in [7]; with Aromatase (Homo sapiens)) was “inactive” throughout.

On to `Nc1ccc(S(=O)(=O)NCc2ccccc2)cc1`, for which the Potency result (in [1]; in [2]; in assay [3]; in assay [4]; in [7]; in the assay with Aromatase (Homo sapiens)) was “inactive” throughout.

`CCCCCCCCCCCCCCCCCC(=O)OCC(CC)CCCC` (centres undefined): the Potency result (in assay [1]; in assay [2]; in assay [3]; in assay [7]; in the assay with Aromatase (Homo sapiens)) was “inactive” in each case.

As to `CC(O)Cn1cnc2c1c(=O)n(C)c(=O)n2C` (centres undefined), the Potency result (in [1]; in assay [2]; in assay [3]; in [7]; with Aromatase (Homo sapiens)) was “inactive” throughout.

For `O=C(O)c1cccc(Oc2ccccc2)c1`, the Potency entry in assay [1], in [3], in [9], in assay [4], in assay [5] and in assay [6] was “inactive” throughout. Moreover, the Potency entry (in [7]; with Aromatase (Homo sapiens)) was “inactive” in each case.

Regarding `CC(=O)C(C)=O`, the Potency result (in assay [1]; in [2]; in assay [3]; in [4]; in assay [7]; with Aromatase (Homo sapiens)) was “inactive” throughout.

Consider `CO[C@@H]1[C@@H](OC)[C@H](C)[C@@](O)(CC(=O)O)O[C@H]1[C@H](C)[C@H]1O[C@@]2(CC[C@@](C)([C@H]3CC[C@@](C)([C@@H]4O[C@@H]([C@H]5O[C@](C)(O)[C@H](C)C[C@@H]5C)C[C@@H]4OC4C[C@H](OC)[C@@H](OC)[C@H](C)O4)O3)O2)C[C@H](O)[C@H]1C` (some centres undefined), for which the Potency was 0.422 µM (active) in assay [1], 0.335 µM (active) in [2] and 2.98 µM (active) in assay [7]. The Potency entry (in assay [5]; in the assay with Aromatase (Homo sapiens)) was “inactive” in each case.

Take `C1=CCC2CC=CC2C1` (centres undefined): the Potency entry (in [1]; in assay [2]; in [3]; in assay [4]; in assay [7]; with Aromatase (Homo sapiens)) was “inactive” each time.
